# Results from PubChem BioAssay AID2057 (The Scripps Research Institute Molecular Screening Center, 2009).
# Among all 320,000 compounds or so, about 2,100 (0.66%) were called active. What follows is part of a selection rich in actives, with near analogues and random picks from the rest. Values without a mark were called inactive.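 Rule for the calls: active = inhibition above the mean inhibition of all tested compounds plus 3 SD, set per campaign (cut at about 40% in these data); inactive = the rest.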
# Target: Induced myeloid leukemia cell differentiation protein Mcl-1 (Homo sapiens) (UniProt Q07820)
# Sequence (Q07820 whole entry, looked up): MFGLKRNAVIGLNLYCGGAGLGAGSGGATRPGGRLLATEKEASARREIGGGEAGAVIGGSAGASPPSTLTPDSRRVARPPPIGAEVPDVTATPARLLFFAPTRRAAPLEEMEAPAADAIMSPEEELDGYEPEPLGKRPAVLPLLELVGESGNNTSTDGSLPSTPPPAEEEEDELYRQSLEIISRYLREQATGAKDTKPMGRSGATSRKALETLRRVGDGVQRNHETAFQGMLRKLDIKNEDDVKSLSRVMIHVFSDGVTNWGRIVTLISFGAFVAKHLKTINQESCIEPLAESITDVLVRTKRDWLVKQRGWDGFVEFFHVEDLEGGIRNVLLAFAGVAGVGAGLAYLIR
# Experiment: MCL1-BIM peptide interaction disruptors – biochemical, fluorescence polarization, primary screen (AID 2057);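 note: 0% = DMSO wells and 100% = unlabeled Bim-BH3 peptide control; higher means more loss of mP so more displacement of Bim peptide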
# Conditions: GST-MCL1 / FITC-Bim-BH3 fluorescence polarization; at 10.9 µM; active compounds read high
row,Compound,inhibition
1,CN(C(=O)COC(=O)c1nc(Cl)ccc1Cl)C1CCS(=O)(=O)C1 (stereo not drawn),-0.55%
2,Cc1cc(N2CCN(S(=O)(=O)c3ccc(C)c(C)c3)CC2)c2ccccc2n1,-2.07%
3,COC(=O)C[n+]1cccc2ccccc21,195% (active)
4,CCC1SC2=NCCN2C1(O)c1ccc(Cl)cc1 (stereo not drawn),7.57%
5,CCCC1=Nc2cc(C(=O)NCc3ccco3)ccc2Sc2ccccc21,-1.97%
6,CSCCC(NC(=O)c1ccc(Cl)cc1Cl)C(=O)NNC(=O)c1csc(N2CCOCC2)n1 (stereo not drawn),12.3%
7,O=c1[nH]c(-c2ccccc2)c(-c2ccccc2)[nH]1,1.68%
8,O=C(NC(=S)Nc1ccc(S(=O)(=O)N2CCOCC2)cc1)c1ccccc1[N+](=O)[O-],14.4%
9,COc1ccc(CNc2nc3c(c(=O)[nH]c(=O)n3C)n2Cc2ccccc2)cc1,5.54%
10,O=C1c2ccccc2C(=O)N1CCC(O)C[N+](=O)[O-] (stereo not drawn),0.99%
11,CCOc1ccc(NC(=O)CCCCCN2C(=O)[C@@H]3Cc4ccccc4CN3C2=O)cc1,6.32%
12,N/C(=N\OC(=O)CCc1ccccc1)c1cccnc1,4.17%
13,CC1CCCN(C(=O)c2cc(-c3ccco3)nc3ccccc23)C1 (stereo not drawn),7.17%
14,CCOC(=O)c1cc(C#N)c(N2CCCCC2)nc1-c1ccccc1,2.02%
15,O=C(COC(=O)Cn1cnc2ccccc21)Nc1cccc2c1C(=O)c1ccccc1C2=O,155% (active)
16,CCCCCCn1c(CN2CCCC(C)C2)nc2c1c(=O)n(C)c(=O)n2C (stereo not drawn),4.79%
17,C=C1c2c(Cl)ccc(O)c2C(O)=C2C(=O)[C@]3(O)C(O)=C(C(N)=O)C(=O)[C@@H](N(C)C)[C@@H]3[C@@H](O)C12 (stereo partly drawn),87.2% (active)
18,COc1ccc(N(CC(=O)NC2CCCCC2)S(=O)(=O)c2c(C)[nH]c(=O)[nH]c2=O)cc1,5.18%
19,CCOC(=O)c1oc2c(CN3CCN(CCO)CC3)c(O)c(CC)cc2c(=O)c1-c1nc2ccccc2s1,-0.61%
20,Oc1[nH]c2ccc(Br)cc2c1N=Nc1nn[nH]n1,6.9%
21,CN(CCOc1ccccc1)C(=O)c1cc(-c2ccco2)nc2ccccc12,46% (active)
22,CCn1c(=S)sc2c(=O)n(CC(=O)Nc3cccc(Br)c3)c(C)nc21,-2.89%
23,CCOC(=O)CNc1nc2ccccc2n2c(C)nnc12,6.27%
